# Results as given in PubChem BioAssay (NCI).
# The panel holds about 83,000 compounds, 20% with a hit somewhere; the sample as a whole holds those more often.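 Single-concentration screen, 48 h exposure, 96-well plates. Endpoint: percent growth. Below 10 = active.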 A number with no mark means an inactive call. The source made the active and inactive calls.
# Assays:
# Test in all cases: NCI-60 one-dose screen, 48 h (100 = growth as untreated, 0 = no growth, -100 = all killed)
# Conditions in all cases: 10 µM
# SR leukemia = system: SR leukemia
# RPMI-8226 leukemia = system: RPMI-8226 leukemia
# OVCAR-8 ovarian = system: OVCAR-8 ovarian
# OVCAR-5 ovarian = system: OVCAR-5 ovarian
# OVCAR-4 ovarian = system: OVCAR-4 ovarian
# SK-OV-3 ovarian = system: SK-OV-3 ovarian
# IGROV1 ovarian = system: IGROV1 ovarian
# OVCAR-3 ovarian = system: OVCAR-3 ovarian
# HS 578T breast = system: HS 578T breast
# NCI/ADR-RES ovarian = system: NCI/ADR-RES ovarian
# T-47D breast = system: T-47D breast
# BT-549 breast = system: BT-549 breast
# SW-620 colon = system: SW-620 colon
# MCF7 breast = system: MCF7 breast
# HCT-116 colon = system: HCT-116 colon
# HCC-2998 colon = system: HCC-2998 colon
# KM12 colon = system: KM12 colon
# MDA-MB-468 breast = system: MDA-MB-468 breast
# MDA-MB-435 melanoma = system: MDA-MB-435 melanoma
Structure (SMILES),growth (SR leukemia),growth (RPMI-8226 leukemia),growth (OVCAR-8 ovarian),growth (OVCAR-5 ovarian),growth (OVCAR-4 ovarian),growth (SK-OV-3 ovarian),growth (IGROV1 ovarian),growth (OVCAR-3 ovarian),growth (HS 578T breast),growth (NCI/ADR-RES ovarian),growth (T-47D breast),growth (BT-549 breast),growth (SW-620 colon),growth (MCF7 breast),growth (HCT-116 colon),growth (HCC-2998 colon),growth (KM12 colon),growth (MDA-MB-468 breast),growth (MDA-MB-435 melanoma)
N#Cc1ccc(-c2nn(-c3ccc(C(=O)O)cc3)cc2CNc2cc(Cl)cc(Cl)c2)cc1,36.5%,21.6%,47.6%,84%,65.4%,126%,52.5%,45.7%,50.2%,17.2%,25.9%,-1.57% (active),49.2%,27.3%,12.5%,9.16% (active),18.6%,43.4%,
COc1ccc(C(=O)NC(=S)N2CCN(c3ncnc4c3cnn4-c3ccccc3)CC2)cc1,12.3%,72.6%,51.3%,79.3%,54.1%,7.3% (active),66.4%,83.1%,51%,61.7%,70.3%,88.2%,80.5%,54.3%,66.6%,87%,84.4%,61.2%,84.8%
O=C(CNc1nc(-c2ccccc2)cs1)Nc1ccc([N+](=O)[O-])cc1Cl,16.7%,15.5%,30.4%,36.4%,45.4%,35.8%,33.9%,23.4%,17.6%,-7% (active),12.5%,8.83% (active),23.2%,9.27% (active),21.4%,7.28% (active),29.1%,-30.3% (active),
COc1ccc(NC(=O)Cn2c(/C=C/c3ccc(N(C)C)cc3)nc3ccccc3c2=O)cc1,72.5%,57.1%,21%,66.4%,58.7%,24.7%,47.2%,26.9%,65.7%,32.2%,44.2%,-9.99% (active),48%,21.5%,28.6%,63%,50.5%,-25.4% (active),
O=C(Nc1nc2ccccc2s1)c1ccc(Br)cc1,80.1%,64.2%,98.5%,92.9%,80.6%,104%,75.1%,111%,95.5%,76.7%,44.1%,90.3%,95%,41.6%,86.2%,78.3%,72.4%,37.9%,
Cn1cc(/C=N/Nc2cccc(Cl)n2)c2ccccc21,27.6%,47.6%,80.3%,92.5%,60.3%,92.6%,46.1%,63.3%,69.4%,36.1%,47.2%,43.4%,65.9%,35.9%,33.3%,48.5%,33.1%,-1.15% (active),10.7%
N#Cc1ccc(NC(=O)CSc2ccc(-c3ccc(Br)cc3)nn2)cc1,46.6%,57.6%,76.3%,88.2%,59%,86.1%,74.6%,76.6%,72.9%,35.7%,46.9%,70.5%,91.1%,56.2%,64%,92.9%,76.7%,62.5%,65.1%
Clc1ccc2c(N/N=C/c3c[nH]c4ccc(Br)cc34)ccnc2c1,-45.6% (active),-42.1% (active),-64.6% (active),-66.5% (active),-78.6% (active),-84.7% (active),-41.2% (active),-82.8% (active),-58.5% (active),-77.5% (active),-54.6% (active),-79.5% (active),2.03% (active),-56.8% (active),-10.3% (active),-92.5% (active),-81.7% (active),-94.2% (active),-77.3% (active)
O=c1[nH]c2ccc(Cl)cc2cc1CSc1ccc(Nc2nccc(-c3ccc(Cl)cc3)n2)cc1,54.2%,73%,-0.363% (active),81.3%,-59.9% (active),122%,84.7%,-63.1% (active),56.8%,50.2%,78.9%,81.7%,3.61% (active),5.48% (active),32.9%,67%,31.4%,-20.1% (active),47%
Cc1ccc(/C=C/C(=O)c2ccc(S(=O)(=O)NCCNc3nc(Nc4ccc(F)cc4)nc(N(C)C)n3)cc2)cc1,1.14% (active),4.72% (active),3.72% (active),39.2%,21.8%,94.7%,52.1%,-55.9% (active),68.8%,14.7%,24.8%,64.6%,-8.7% (active),-55.8% (active),-51.7% (active),-11.9% (active),-53.8% (active),-2.81% (active),
Cc1ccc(/C=C/C(=O)c2ccc(NC(=O)CSc3nnc(-c4c[nH]c5ccccc45)n3-c3ccccc3)cc2)c(C)c1,41.6%,22.8%,1.17% (active),77.3%,13.1%,106%,66.8%,32%,67.8%,64.2%,36.9%,52.8%,33.2%,3.33% (active),-4.32% (active),74.1%,66.6%,22%,49.5%
CN1CCc2c(sc3ncnc(N/N=C/c4ccc5ccccc5c4)c23)C1,9.62% (active),42.6%,78.6%,88.6%,73.9%,96.1%,87.9%,75%,62.3%,76.7%,92.1%,71.1%,22.9%,20.7%,-13.2% (active),73.8%,78.1%,42%,
CCOC(=O)CNC(=O)CN(Cc1ccccc1)C(=O)[C@@]1(C)CCC[C@]2(C)[C@H]3C[C@H]4C(C(C)C)=C[C@]3(CC[C@H]21)[C@@H]1C(=O)OC(=O)[C@@H]14,4.44% (active),15.2%,55.9%,105%,62.2%,89.4%,41.8%,44.1%,60.3%,45.3%,67.4%,76.2%,79.4%,30.7%,37.4%,69.6%,53%,48.9%,
N#Cc1c(NC(=O)c2ccc(C(F)(F)F)c(Cl)c2)sc2c1CCC(=O)C2,-11.8% (active),0.426% (active),-34% (active),-8.2% (active),-21.1% (active),-30.1% (active),-35.3% (active),-57% (active),-26% (active),-48.9% (active),-53% (active),-82.1% (active),-56.8% (active),-3.57% (active),-44.9% (active),-74.4% (active),-28.4% (active),-71.2% (active),-68.4% (active)
Cc1cc(=O)oc2cc(OCCCCOc3ccc(/C=C/C(=O)Nc4ccccc4[N+](=O)[O-])cc3)ccc12,88%,108%,111%,108%,109%,119%,106%,128%,111%,115%,100%,117%,114%,97%,115%,120%,109%,169%,112%
CCCn1c(=O)c2[nH]c(-c3ccc(OCc4nc5ccc(F)cc5[nH]4)cc3)nc2n(CCC)c1=O,11.8%,16.7%,-41.3% (active),43.3%,-2.86% (active),-41.3% (active),28.1%,5.45% (active),0.819% (active),64.9%,-17.8% (active),6.64% (active),17.1%,8.76% (active),3.12% (active),83.2%,55.7%,-12.7% (active),47.8%
Cc1ccc2nc3c(nc2c1)c1cc(I)ccc1n3CCN(C)C,10.8%,22%,23.6%,31.9%,27.2%,39%,13.9%,40.8%,23.9%,12.5%,44.8%,60.2%,15.9%,-4.43% (active),9.81% (active),-15.6% (active),21.1%,5.08% (active),13.7%
